sPLA2-III inh = human group III sPLA2 inhibitors, primary screen, biochemical, QFRET, BODIPY PC-A2 liposome substrate. inhibition, % at 12.2 µM. QFRET BODIPY PC-A2 liposome hydrolysis, fluorescence. Group 3 secretory phospholipase A2 (Homo sapiens), Q9NZ20. AID 743126, 2013. hit rate 0.56% among 370,000;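 active = inhibition above mean plus 3 SD of compounds lying within the high and low control bounds, cut at about 19% in these data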;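 note: 0% = median of test compound wells and 100% = no enzyme DMSO wells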
Target sequence (Q9NZ20 whole entry, looked up): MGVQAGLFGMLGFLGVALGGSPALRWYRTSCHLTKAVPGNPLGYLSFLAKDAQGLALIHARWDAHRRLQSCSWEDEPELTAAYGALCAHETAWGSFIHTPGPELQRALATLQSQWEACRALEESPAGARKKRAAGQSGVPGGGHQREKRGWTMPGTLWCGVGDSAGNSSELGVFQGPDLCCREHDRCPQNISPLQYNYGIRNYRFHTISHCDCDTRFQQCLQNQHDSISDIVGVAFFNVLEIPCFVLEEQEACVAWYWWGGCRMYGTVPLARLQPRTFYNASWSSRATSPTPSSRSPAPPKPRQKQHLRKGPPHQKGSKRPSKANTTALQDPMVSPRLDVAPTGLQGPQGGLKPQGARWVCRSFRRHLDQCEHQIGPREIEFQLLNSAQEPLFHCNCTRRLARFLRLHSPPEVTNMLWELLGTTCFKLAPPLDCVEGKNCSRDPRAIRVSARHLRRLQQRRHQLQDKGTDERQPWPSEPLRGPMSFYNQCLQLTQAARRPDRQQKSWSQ
rCAG RNA binder = binders of r(CAG) RNA repeats, primary screen, biochemical, fluorescence | inhibition, % at 3 µM | hit rate 1.3% among 370,000 | r(CAG) RNA repeat, TO-PRO-1 dye displacement fluorescence;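 active = inhibition above the plate cutoff, the mean of all test compounds on that plate plus 3 SD, cut at about 35% in these data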;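 note: 0% = DMSO alone and 100% = 100 µM mitoxantrone as full dye displacement; higher means more dye released from RNA so lower well fluorescence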
MsrA inhibitor = bovine MsrA enzyme inhibitors, primary screen, biochemical, absorbance, HTS; Methionine sulfoxide reductase A (Bos taurus); purified bovine MsrA, absorbance read-out; inhibition, % at 15.5 µM; hit rate 0.75% among 360,000; AID 651718, 2012; in the data active = inhibition above about 4.5%;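 note: 0% = vehicle wells with enzyme and 100% = reference inhibitor wells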
PG9 binder = binders of HIV-1 gp120 antibody PG9, primary screen, biochemical, TR-FRET | AID 624416, 2012 | TR-FRET gp120-PG9 antibody binding | inhibition, % at 6.7 µM | HIV-1 gp120 / PG9 antibody interaction | hit rate 0.43% among 360,000; in the data active = inhibition above about 8.5%
bovine MsrA act = bovine MsrA enzyme activators, primary screen, biochemical, absorbance, HTS | Methionine sulfoxide reductase A (Bos taurus) | purified bovine MsrA, absorbance read-out | activation, % at 10.6 µM | hit rate 0.3% among 360,000; in the data active = activation above about 7.5%;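 note: 0% = vehicle and 100% = reference activator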
rCAG bind conf = small molecules binding CAG repeat RNA – biochemical, fluorescence, confirmation. inhibition, % at 3 µM. hit rate 70% among 4,300. r(CAG) RNA repeat, TO-PRO-1 dye displacement fluorescence. shares compounds with rCAG RNA binder;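 active = inhibition above a per-plate cutoff, the mean inhibition of sample wells plus 3 SD, cut at about 35% in these data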;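 note: loss of TO-PRO-1 fluorescence as compound displaces dye from 1x1 AA loop RNA; 0% = DMSO only wells and 100% = 100 µM mitoxantrone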
DNA CAG counter = displacement of TO-PRO-1 from CAG DNA duplex, counter-screen for rCAG RNA repeat binder project, biochemical, fluorescence, TO-PRO-1 dye, d(CAG) DNA oligo; shares compounds with rCAG RNA binder; inhibition, % at 3 µM; hit rate 94% among 4,300; d(CAG) DNA oligo TO-PRO-1 dye displacement;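 active = inhibition above its plate's cutoff, the mean test-well inhibition plus 3 SD, cut at about 4.8% in these data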;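 note: 0% = DNA dye mix with DMSO and 100% = 100 µM mitoxantrone; hits displace the dye from DNA and so lower well fluorescence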
Active calls of the source: *; x = no result given. An excerpt weighted towards active compounds, which were near 3.2% of everything screened.

SMILES	sPLA2-III inh	rCAG RNA binder	MsrA inhibitor	PG9 binder	bovine MsrA act	rCAG bind conf	DNA CAG counter
O=S1(=O)CCN(CCCCc2ccccc2)CC1	12	0	1	0	-3	x	x
Clc1ccccc1Cn1nc(-c2ccccc2)nc1-c1ccccc1	-7	1	-1	0	1	x	x
CCCc1nc(N2CCOCC2)c(C#N)c2c1CCCC2	-1	-2	0	0	-11	x	x
CCOc1ccccc1NC(=O)C(OC(=O)c1ccccc1)c1ccccc1 (centres undefined)	-8	-1	-1	-1	-3	x	x
N#CC1=C(S)N(c2ccccc2)C(c2ccc(-c3ccc(Cl)c(Cl)c3)o2)NC1=O (centres undefined)	-16	84*	4	-2	-5	91*	79*
COc1ccc(C2=Nn3c(nnc3-c3ccccc3)SC2)cc1OC	2	-1	0	-1	-2	x	x
CCC(=O)Nc1ccc(C(=O)OCc2ccccc2)cc1	-5	-4	0	0	-6	x	x
COc1cccc(/C=N/NC(=O)c2cnccn2)c1	0	-2	0	-2	-8	x	x
CCOc1ccc(-n2c(SCC(=O)Nc3ccc4cn[nH]c4c3)nnc2-c2ccncc2)cc1	-7	3	x	x	x	x	x
COCC(=O)N(Cc1ccccc1)c1ccccn1	-7	0	-1	-3	2	x	x
O=C(Nc1nc2cc3c(cc2s1)OCO3)c1ccco1	0	3	3	0	-8	x	x
Cc1ccc(-c2cc(-c3nnc(SCC(=O)N4c5ccccc5Sc5ccc(Cl)cc54)n3N)[nH]n2)cc1	1	15	x	x	x	x	x
COc1ccc(C(=O)Nc2ccc(C(=O)O)cc2NC(=O)c2ccc(OC)cc2)cc1	-31	36*	-1	1	-2	20	3
Clc1cccc(-c2nc3ccc(Br)cn3c2Cc2ccccc2)c1	-26	50*	0	1	0	13	4
COc1ccc(-n2c(COc3ccc(C)cc3)nnc2SCC(=O)c2ccc(-c3ccccc3)cc2)cc1	-12	13	x	x	x	x	x
O=C(O)CSc1nc(-c2ccc(Cl)cc2)nc2c1oc1ccccc12	4	41*	1	0	-2	82*	62*
O=C(N/N=C/c1ccc([N+](=O)[O-])o1)c1ccc2c(c1)OCO2	2	4	2	-4	-2	x	x
CCN(CC)S(=O)(=O)c1cc(NS(=O)(=O)c2cccc(Cl)c2Cl)ccc1C	-38	42*	-1	-2	-10	41*	12*
CCc1ccc([C@@H]2CC=C(C(=O)O)[C@H](c3ccc(Cl)cc3)N2S(=O)(=O)c2ccc(C)cc2)cc1	-41	83*	1	0	0	85*	54*
CCCCCCCCN1C(=O)[C@@H](CC(=O)NCc2cccc(C(F)(F)F)c2)C[C@@]2(C(=O)OC)C1=C[C@H](C(C)C)O[C@@H]2C1CC1	-3	13	x	x	x	x	x
CCC1CCc2sc(C(=O)Nc3cc(S(=O)(=O)N4CCOCC4)ccc3OC)cc2C1 (centres undefined)	3	x	x	x	x	x	x
CCNC(=S)NNC(=O)c1cc(-c2ccccc2C)nc2ccccc12	x	x	x	x	-2	x	x
CCCCC[C@@H]1C=C(C(=O)O)[C@H](c2ccc3c(c2)OCO3)N1S(=O)(=O)c1ccc(C)cc1	-31	65*	0	-1	-3	54*	21*
O=C(OCC#CCSc1nnc(-c2cccc3ccccc23)o1)c1ccc(F)cc1F	6	x	x	x	x	x	x
O=c1[nH]c2ccc(S(=O)(=O)N3CCN(c4ccccc4F)CC3)cc2s1	-33	35*	0	0	-3	22	5.2*
SMILES	sPLA2-III inh	rCAG RNA binder	MsrA inhibitor	PG9 binder	bovine MsrA act	rCAG bind conf	DNA CAG counter
O=S(=O)(Nc1nccs1)c1ccc(NCc2cc(Br)cc(Br)c2O)cc1	-9	58*	-1	0	-6	41*	14*
Cc1ccc(/C=C(\CCC(=O)O)c2nc3ccccc3s2)cc1[N+](=O)[O-]	-25	49*	4	-1	-5	65*	25*
O=C(Nc1ccc(C(=O)Nc2ccccc2Cl)cc1)c1cccnc1	3	-3	0	-2	-2	x	x
CCCC[C@@H]1C=C(C(=O)O)[C@H](c2ccc(Br)cc2)N1S(=O)(=O)c1ccc(C)cc1	-26	53*	2	2	-7	54*	19*
C/C(CC(=O)N1CCCC1)=N\NC(=O)c1cc2ccccc2cc1O	-1	38*	3	0	-8	15	6.2*
O=C(OCCN1CCN(C2CN(Cc3cn(Cc4ccc([N+](=O)[O-])cc4)nn3)S(=O)(=O)C2)CC1)c1cc2ccccc2o1 (centres undefined)	2	0	x	x	x	x	x
CCCn1nc(NS(=O)(=O)c2cccc3nonc23)c2cc3cccc(C)c3nc21	-6	85*	3	-3	-1	78*	41*
COc1ccccc1/C=C/C=N/NC(=O)c1cc(-c2ccco2)[nH]n1	-13	14	2	-7	-5	x	x
O=C(O)c1ccc2c(c1)C(=O)N(CCCCCCCN1C(=O)c3ccc(C(=O)O)cc3C1=O)C2=O	-6	37*	-1	-2	-3	23	4
Cc1cccc(NS(=O)(=O)c2nnc(NC(=O)c3ccc(C)c(C)c3)s2)c1	-35	41*	1	0	0	37*	14*
Cc1ccc(NC(=O)CSc2nc(O)cc(=O)n2-c2ccc(C)cc2)cc1	7	42*	-1	0	-3	17	6.3*
c1ccc(-c2cc3c(N4CCCC4)ncnc3s2)cc1	4	2	0	1	-11	x	x
Cc1cccc(N(CC(=O)N/N=C/c2ccc(C(=O)O)cc2)S(=O)(=O)c2ccccc2)c1C	-5	49*	-2	0	-3	33	11*
NC(=O)C1CCN(c2nc(-c3ccc4c(c3)OCCCO4)cs2)CC1	1	x	x	x	x	x	x
CCOC(=O)C(C)/C(C)=N/NC(=O)c1cc2ccccc2cc1O (centres undefined)	2	44*	4	0	5	13	6.7*
Cc1ccc(-n2c(O)c(C=Nc3ccccc3-c3n[nH]c(=S)[nH]c3=O)c3ccccc3c2=O)c(C)c1	0	72*	1	2	-1	88*	57*
COc1ccc(C)cc1NC(=O)c1ccccc1NS(=O)(=O)c1ccc(Cl)s1	-72	90*	2	0	-5	84*	54*
O=C(O)CCN1C(=O)/C(=C\c2cccc(OCC(=O)Nc3ccc(Cl)cc3)c2)SC1=S	-22	71*	1	1	-6	82*	43*
COc1ccc2c3c([nH]c2c1)[C@]1(CCNC=O)Nc2ccccc2C1=NCC3	13	x	x	x	x	x	x

High-throughput results as filed in PubChem.
